Each structure is given as a SMILES string. Screen size: about 140,000 compounds; about 4,300 (3.1%) were called active. About 21% were inconclusive and are not listed. The sample as a whole holds a higher share of actives than the screen did. Unmarked numbers belong to inactive results.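 How the source made its calls: active means readout at or below -70, meaning at least 70% loss of cells showing the perinucleolar compartment, a nuclear body marking cancer cells; inconclusive means readout between -30 and a set limit; inactive means the rest.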

The results in this text go back to PubChem BioAssay AID2417 (National Center for Advancing Translational Sciences (NCATS), 2010).

The test can be described thus: High Content Assay for Compounds that inhibit the Assembly of the Perinucleolar Compartment.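 Further: plate controls were DMSO wells for no effect and camptothecin positive control wells for full effect.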 The conditions noted are these: PC3M PTB-GFP, PNC prevalence imaging, 16 h; at 10 µM; active compounds read low. In outline:
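PC3M cells stably expressing PTB-GFP, 750–1000 cells/well, treated 16 h at 37 °C with compound (23 nl of library stock), in duplicate. After paraformaldehyde fixation and Hoechst stain, imaged at 20x; PNC prevalence scored by image analysis.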
Consider `C=CCn1c(SCc2csc(C)n2)nc2scc(-c3ccc(C)o3)c2c1=O`, for which the activity change (PNC), negative = inhibition is -99.5% (active).

In the case of `O=C(Cc1ccc(S(=O)(=O)N2CCOCC2)s1)NCCC(c1ccccc1)c1ccccc1`, the activity change (PNC), negative = inhibition is 44.4%.

With `Cc1ccccc1N/C(SCc1ccc(Cl)cc1)=C(/C#N)C(N)=O`, the activity change (PNC), negative = inhibition was -1.22%.

On to `O=C(CSc1nnc(SCc2ccc(Cl)cc2)s1)N/N=C/c1ccccc1Cl`, for which the activity change (PNC), negative = inhibition is -24.9%.

In the case of `O=C(NNC(=S)NCc1ccccc1)c1ccc(OC(F)F)cc1`, the activity change (PNC), negative = inhibition is -4.88%.

For `CNC(=S)N/N=C/c1ccc(OCc2ccccc2)c(Br)c1`, the activity change (PNC), negative = inhibition was 23.4%.

For `Cc1cc(C(=O)COC(=O)c2cccs2)c(C)n1-c1c(C)n(C)n(-c2ccccc2)c1=O`, the activity change (PNC), negative = inhibition was -127% (active).

As for `Cc1c(Cl)cccc1NC(=O)Nc1ccc(C(=O)N2CCCC2)cc1`, the activity change (PNC), negative = inhibition was -83.7% (active).

Take `O=C(NC1CCN(C(=S)NCc2ccco2)CC1)c1ccc(F)cc1`: the activity change (PNC), negative = inhibition was -100% (active).

`CC(=O)c1sc(N/N=C\c2ccc(C)cc2)nc1C`: the activity change (PNC), negative = inhibition is 25.4%.

In the case of `Nc1cccc(CCc2nc3ccccc3[nH]2)c1`, the activity change (PNC), negative = inhibition is -19.2%.

For `CC(=O)Oc1cccc(N2C(=O)C3CC=C(Cl)CC3C2=O)c1` (configuration not stated), the activity change (PNC), negative = inhibition was -0.248%.

As to `COc1ccc(CC(=O)Nc2c3c(nn2-c2cccc(Cl)c2)CS(=O)C3)cc1` (configuration not stated), the activity change (PNC), negative = inhibition is -119% (active).

Regarding `Cc1cccc(C(=O)NC(=S)N2CCN(c3ccc([N+](=O)[O-])cc3)CC2)c1`, the activity change (PNC), negative = inhibition is 8.71%.

With `CCn1c(COc2cccc(OC)c2)nnc1SCC(=O)N1CCOCC1`, the activity change (PNC), negative = inhibition is -11.5%.

Take `CCCN(CCC)C(=S)Nc1cc(C(=O)OC)ccc1C(=O)OC`: the activity change (PNC), negative = inhibition was 27.9%.

With `CCc1nnc(NC(=O)/C=C/c2ccc(C)o2)s1`, the activity change (PNC), negative = inhibition was 43.5%.

Take `NC(=O)CCC(NS(=O)(=O)c1ccc(Cl)cc1)C(=O)NCc1ccccc1Cl` (configuration not stated): the activity change (PNC), negative = inhibition was -7.93%.

For `Cc1ccc(C(=O)N2CC(=O)Nc3ccccc32)o1`, the activity change (PNC), negative = inhibition is -19.5%.

For `Cc1onc(-c2ccccc2)c1C(=O)N1CCOCC1`, the activity change (PNC), negative = inhibition is -109% (active).

Turning to `CCOC(=O)C1CCN(C(=O)CSc2cc(=O)n(C)c3ccccc23)CC1`, the activity change (PNC), negative = inhibition was 0.103%.

Turning to `CC1CCc2sc(C(=O)N/N=C/C3CCCCC3)cc2C1` (configuration not stated), the activity change (PNC), negative = inhibition was -24%.

For the compound `O=C(NNC1CC(=O)N(c2cccc(Cl)c2)C1=O)c1cccnc1` (configuration not stated), the activity change (PNC), negative = inhibition was -121% (active).

Consider `CCOC(=O)C1C(=O)C=C(c2ccc(OC)cc2)CC1c1ccco1` (configuration not stated), for which the activity change (PNC), negative = inhibition is 27.1%.

Consider `CCOc1ccc(-c2n[nH]c(=S)n2/N=C/c2cc3c(cc2[N+](=O)[O-])OCO3)cc1`, for which the activity change (PNC), negative = inhibition is 25.2%.

For `Cc1csc(=Nc2ccccc2)n1CCO`, the activity change (PNC), negative = inhibition was -25.4%.

`Cc1[nH]c2ccccc2c1C(=O)CSCC(=O)O`: the activity change (PNC), negative = inhibition was -15.7%.

For `O=C(Nc1ccn(Cc2ccccc2)n1)c1n[nH]c([N+](=O)[O-])c1Cl`, the activity change (PNC), negative = inhibition is 5.38%.

Regarding `CSc1cccc(NC(=O)CSc2ccccc2)c1`, the activity change (PNC), negative = inhibition was 1.35%.

With `Cc1ccc(C(=O)COC(=O)CCCC(=O)NC2CCCCC2)cc1[N+](=O)[O-]`, the activity change (PNC), negative = inhibition is 17%.

`COCCCNCCOCCOc1ccc(Cl)cc1Br`: the activity change (PNC), negative = inhibition was 40.2%.

Consider `COCCn1c(=O)[nH]c2cc(C(=O)NCc3cccnc3)ccc2c1=O`, for which the activity change (PNC), negative = inhibition is -86.1% (active).

Turning to `COC(=O)Cc1ccc(NC(=S)NCc2ccccc2)cc1`, the activity change (PNC), negative = inhibition is -25.7%.

On to `COC(=O)c1cnn2c(C(F)(F)F)cc(-c3ccco3)nc12`, for which the activity change (PNC), negative = inhibition is 48.3%.

Regarding `CC(=O)Nc1cccc(/C(C)=N/NC(=O)c2ccccc2Cl)c1`, the activity change (PNC), negative = inhibition is 5.62%.

As to `CCOC(=O)Cc1csc(NC(=O)CSc2ccc(Br)cc2)n1`, the activity change (PNC), negative = inhibition is 34.9%.

In the case of `CCCCN=C1N/C(=C\c2ccco2)C(=O)N1c1ccccc1`, the activity change (PNC), negative = inhibition was -16.5%.

As for `O=C(/C=C/c1ccc([N+](=O)[O-])cc1)NCCSCc1ccco1`, the activity change (PNC), negative = inhibition was 85.9%.

On to `Cc1ccc(NN=C2C(=O)OC(C)(C)OC2=O)c(C)c1`, for which the activity change (PNC), negative = inhibition is 57.8%.

Turning to `CS(=O)(=O)N(Cc1ccc(Cl)cc1)c1ccc(C(=O)NCCSCc2ccco2)cc1`, the activity change (PNC), negative = inhibition was 22.9%.

Take `Cc1cc(NC(=O)Nc2ccccc2)n(-c2ccccc2)n1`: the activity change (PNC), negative = inhibition was 15.1%.

Regarding `CCOC(=O)c1c(C)[nH]c2c1-c1ccccc1C(=O)C2=O`, the activity change (PNC), negative = inhibition was -124% (active).

Consider `COc1cccc(/C=N/NC(=O)c2cccc([N+](=O)[O-])c2)c1OS(=O)(=O)c1ccc(C)cc1`, for which the activity change (PNC), negative = inhibition is 20.7%.

On to `CCCCOC(=O)Cn1c(=N)n(CCN(CC)CC)c2ccccc21`, for which the activity change (PNC), negative = inhibition is 33.2%.

Turning to `CCOC(=O)NN1C(=O)c2ccccc2NC1c1cccc(O)c1` (configuration not stated), the activity change (PNC), negative = inhibition is -6.12%.

For the compound `O=C(ON=C1CCN(S(=O)(=O)c2ccccc2)CC1)c1ccc(Cl)cc1`, the activity change (PNC), negative = inhibition was -100% (active).

In the case of `COc1ccc(OCC(=O)N2CCOCC2)cc1`, the activity change (PNC), negative = inhibition was -29.5%.
